Rows were chosen to be rich in hits. Some 12% of all compounds tested hit in one or more screens of this group.
Lmaj promast: Leishmania major promastigote growth inhibition, primary screen. Leishmania major promastigotes, resazurin fluorescence viability. inhibition, % at 10 µM. 200,000 compounds, 9% hits; in the data active = inhibition above about 50%;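 also: promastigotes grown with compound for 44 hours at 28 °C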
WT yeast gro inh: growth inhibition of WT strain, primary screen, mitochondrial fusion inhibitor project, WT and mutant strains, chemical genetic. mitochondrial fusion phenotypic screen. 190,000 compounds, 2.1% hits. AID 1362, 2008. inhibition, % at 10 µM; in the data active = inhibition above about 58%; tested in S. cerevisiae
CHOP inh: inhibitors of CHOP promoter induction, primary screen, cell-based, unfolded protein response, luciferase reporter; inhibition, % at 10 µM; AID 2732, 2010; 220,000 compounds, 3.8% hits; CHO-K1 CHOP-promoter luciferase, tunicamycin-induced, 15-18 h;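 active = compounds that reduced the stress-induced luciferase reporter signal by more than about 70% of percent inhibition, limit read from the data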;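 also: 0% = tunicamycin plus vehicle and 100% = wells without tunicamycin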
Arbovirus inh: antivirals against arbovirus infection, primary screen, cell-based, full library, 10K replicate subset; arbovirus infection cell-based antiviral screen; inhibition, % at 10 µM; 200,000 compounds, 0.37% hits; in the data active = inhibition above about 30%
Numbers without * were called inactive; x = no result given.

SMILES	Lmaj promast	WT yeast gro inh	CHOP inh	Arbovirus inh
O=C(N/C(=C\c1ccccc1)C(=O)N1CCN(CCO)CC1)c1ccccc1	2	-10	-5	9
CC(NC(=O)C(C)N1C(=O)C2C3CC(C(Br)C3Br)C2C1=O)c1ccccc1 (centres undefined)	82*	8	-11	7
Cc1[nH]n(-c2ncc(-c3ccc(Cl)cc3)s2)c(=O)c1C(c1ccc(Cl)cc1)C(C#N)C#N (centres undefined)	99*	20	-3	-34
COc1ccc(CCNC2CC(=O)N(C)C2=O)cc1OC (centres undefined)	-9	10	40	3
Cc1cccc(C(=O)Nc2scc(CC(C)C)c2C(=O)O)c1	-9	-8	3	65*
COc1ccc(C(=O)NC2CCCCCC2)cc1S(=O)(=O)N1CCCC1	4	1	31	1
CCOC(=O)CC(N)c1cccc([N+](=O)[O-])c1 (centres undefined)	-2	11	21	8
CCN1CCN(c2cc(C)c3cc(NC(=O)c4ccncc4)ccc3n2)CC1	65*	8	-24	-7
CCN(CC)S(=O)(=O)c1ccc(NC(=O)c2cc(C(=O)OC)cc([N+](=O)[O-])c2)cc1	30	-9	47	-13
Clc1cc(Br)ccc1OCCOCCN1CCOCC1	96*	9	-1	-1
CN(C)CCNC(=S)NC1CCCCC1	-1	-3	15	-1
O=C(Nc1ccccc1)c1ccc2snnc2c1	77*	-17	6	6
CCOc1ccc(CC(=O)NNC(=O)/C=C/C(=O)O)cc1	x	x	-1	x
Cc1ccc(NCc2ccccc2O)cc1	1	-6	35	-4
CCCC(=O)n1nc(-c2cccnc2)nc1NCc1ccccc1	-7	-8	70*	-2
CCOCCN1CCN(c2c(C)c(C)nc3cc(-c4cc(OC)cc(OC)c4)nn23)CC1	83*	-5	0	-1
O=C(CN1CCN(c2cccc(C(F)(F)F)c2)CC1)Nc1cccc(C(F)(F)F)c1	-2	9	33	-4
CCN(CC(O)COCc1ccc(Cl)cc1)C1CCCCC1 (centres undefined)	68*	-4	4	-16
C[C@@H](Oc1ccccc1)c1nnn(Cc2ccccc2)c1-c1c([C@@H](C)Oc2ccccc2)nnn1Cc1ccccc1	x	x	42	x
CCCn1c(/C=C/c2ccccc2)nc2ccccc21	88*	30	53	-4
CC(C)(C)NC(=O)C(c1ccccn1)N(C(=O)c1csnn1)C1CCCC1 (centres undefined)	x	x	-33	x
Cn1cc(C(=O)c2cccc(Cl)c2)cc1/C=N\O	15	-2	33	-4
O=C(O)c1ccc2c(=O)n3cc(C(=O)c4ccccc4O)cc(Cl)c3nc2c1	x	x	36	x
CC(C)(C)C1CCC2(CC1)CC(=O)c1ccccc1O2 (centres undefined)	x	x	74*	x
NC(=S)c1c(Cl)cc(C(F)(F)F)cc1Cl	x	x	4	x
SMILES	Lmaj promast	WT yeast gro inh	CHOP inh	Arbovirus inh
Cc1ccc(C(=O)/C=C/c2ccc(F)cc2)o1	98*	-2	-65	-1
COc1ccc(CC(=O)O/N=C(\N)Cc2cccc3ccccc23)cc1OC	4	22	9	5
CC(=O)Nc1ccc(OCC(O)CNC2CCCC2)cc1 (centres undefined)	-3	1	-22	-2
Cc1cc2c(cc1C)C(c1ccccc1Br)CC(=O)N2 (centres undefined)	99*	-3	56	-5
COc1cccc2sc(NNC(=O)COc3ccccc3)nc12	2	-7	-18	0
COc1cc(C(=O)NC(=S)N(C)Cc2ccccc2)cc(OC)c1OC	-11	8	-10	0
OCCC1CN(Cc2ccc(-c3ccco3)cc2)CCN1Cc1ccsc1 (centres undefined)	76*	-12	5	-9
COc1ccc(C2c3ccc(O)cc3Oc3ncn4nc(-c5ccncc5)nc4c32)cc1OC (centres undefined)	x	x	10	x
OCCN1CCN(CC#CCn2c3ccccc3c3ccccc32)CC1	64*	8	-19	-31
CC[C@H](C)[C@H](NC(N)=O)C(=O)NCCc1ccc(OC)c(OC)c1	-3	-9	3	3
O=C(Cc1ccccc1)NCC(=O)OCC(=O)c1ccccc1Cl	93*	0	28	-3
CC(C)(C)NC(=O)Cn1cc(C#N)c2cc(Br)ccc21	0	5	79*	-8
CCOC(=O)N1CCC(N2C(=O)c3ccccc3C2Nc2cc(Cl)c(OC)cc2OC)CC1 (centres undefined)	97*	-3	2	-2

Source: PubChem BioAssay
